The text below walks through data of PMC4081100, “A DNA-binding-site landscape and regulatory network analysis for NAC transcription factors in Arabidopsis thaliana”.

Common to all, as to test: universal protein binding microarray (PBM); transcription factors of Arabidopsis thaliana; high values mean tight binding
Settings in all cases: protein: recombinant; tags: GST; chain copies: 2; dsDNA, one strand shown

One test addresses T1, GST-ANAC092(1-176) (Arabidopsis thaliana, UniProt Q9FKA0 1-176).
T1 sequence: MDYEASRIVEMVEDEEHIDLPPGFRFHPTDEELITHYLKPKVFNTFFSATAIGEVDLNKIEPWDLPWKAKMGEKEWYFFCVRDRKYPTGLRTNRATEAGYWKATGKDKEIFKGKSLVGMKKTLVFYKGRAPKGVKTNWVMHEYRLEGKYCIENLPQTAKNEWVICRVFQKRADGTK
In short, it runs like this:
(§1)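 Cells were induced to make GST-tagged NAC-domain, full-length or DNA-binding-domain proteins, and zinc acetate was added for zinc-finger proteins. These proteins were purified on glutathione–Sepharose 4B, quantified by A280 or anti-GST western blot, and applied in duplicate at 200 to 500 nM final to custom all-10-mer Agilent 4 × 180K arrays that primer extension had made double-stranded. Binding is given as the normalised enrichment score (E-score) for scored gapped and ungapped 8-mers.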

The next test has as its target T2, GST-ANAC019 NAC domain (Arabidopsis thaliana, UniProt Q9C932 14-162).
T2 sequence: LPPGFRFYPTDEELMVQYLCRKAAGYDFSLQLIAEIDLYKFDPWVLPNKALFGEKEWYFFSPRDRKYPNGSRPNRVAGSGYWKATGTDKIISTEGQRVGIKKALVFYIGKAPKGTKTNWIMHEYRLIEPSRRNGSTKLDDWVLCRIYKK
In short, it runs like this:
as §1

In another test the target is T3, GST-ANAC055(1-171) (Arabidopsis thaliana, UniProt Q9LDY8 1-171).
T3 sequence: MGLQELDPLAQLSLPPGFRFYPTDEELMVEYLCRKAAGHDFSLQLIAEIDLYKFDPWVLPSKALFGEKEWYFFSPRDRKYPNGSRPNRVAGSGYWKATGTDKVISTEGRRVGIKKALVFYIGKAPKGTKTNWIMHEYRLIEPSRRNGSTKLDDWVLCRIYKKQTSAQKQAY
In short, it runs like this:
as §1

The target in the next test is T4, GST-ATAF1 NAC domain (Arabidopsis thaliana, UniProt Q39013 7-158).
T4 sequence: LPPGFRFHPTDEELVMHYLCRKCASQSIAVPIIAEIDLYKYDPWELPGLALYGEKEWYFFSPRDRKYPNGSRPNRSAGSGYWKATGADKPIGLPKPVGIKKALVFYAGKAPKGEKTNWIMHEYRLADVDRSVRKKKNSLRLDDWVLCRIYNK
The gist of the method:
as §1

Test [1] concerns the target T5, GST-ANAC092(1-285) full length (Arabidopsis thaliana, UniProt Q9FKA0 1-285).
T5 sequence: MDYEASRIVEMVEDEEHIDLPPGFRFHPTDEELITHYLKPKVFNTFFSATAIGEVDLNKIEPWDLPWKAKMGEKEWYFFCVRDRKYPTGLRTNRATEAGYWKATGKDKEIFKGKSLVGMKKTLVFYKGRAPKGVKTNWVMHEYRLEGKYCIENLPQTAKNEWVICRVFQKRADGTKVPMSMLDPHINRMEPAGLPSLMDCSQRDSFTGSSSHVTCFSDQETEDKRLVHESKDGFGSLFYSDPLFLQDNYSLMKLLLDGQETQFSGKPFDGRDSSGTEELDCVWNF
In short, it runs like this:
as §1

The target in another test is T6, GST-NAP(1-166) (Arabidopsis thaliana, UniProt O49255 1-166).
T6 sequence: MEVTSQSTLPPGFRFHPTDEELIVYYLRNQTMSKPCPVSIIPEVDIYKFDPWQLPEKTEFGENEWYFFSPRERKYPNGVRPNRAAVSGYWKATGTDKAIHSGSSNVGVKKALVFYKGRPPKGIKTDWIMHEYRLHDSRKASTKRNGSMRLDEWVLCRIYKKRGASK
The gist of the method: as §1

Another test concerns the target T7, GST-NST2(1-184) (Arabidopsis thaliana, UniProt Q9M274 1-184).
T7 sequence: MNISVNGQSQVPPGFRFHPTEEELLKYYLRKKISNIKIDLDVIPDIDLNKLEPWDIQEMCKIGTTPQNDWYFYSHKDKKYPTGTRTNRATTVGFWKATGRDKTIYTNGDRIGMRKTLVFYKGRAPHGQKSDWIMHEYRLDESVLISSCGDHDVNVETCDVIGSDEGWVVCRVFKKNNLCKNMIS
In short, it runs like this:
as §1

For another test, the target named is T8, GST-SND1(1-203) (Arabidopsis thaliana, UniProt Q9LPI7 1-203).
T8 sequence: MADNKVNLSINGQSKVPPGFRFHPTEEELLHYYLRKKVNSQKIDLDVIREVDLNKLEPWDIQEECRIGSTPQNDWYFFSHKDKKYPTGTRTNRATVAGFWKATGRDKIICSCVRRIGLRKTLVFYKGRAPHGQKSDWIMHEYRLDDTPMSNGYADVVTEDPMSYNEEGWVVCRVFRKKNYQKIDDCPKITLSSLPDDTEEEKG
The gist of the method: as §1

The target of a further test is T9, GST-VND3 NAC domain (Arabidopsis thaliana, UniProt Q9FH59 12-162).
T9 sequence: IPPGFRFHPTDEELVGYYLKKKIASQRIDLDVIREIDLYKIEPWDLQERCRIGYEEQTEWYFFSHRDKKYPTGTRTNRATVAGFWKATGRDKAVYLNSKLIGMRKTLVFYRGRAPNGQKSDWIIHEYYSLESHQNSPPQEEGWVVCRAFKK
The gist of the method:
as §1

The target in a further test is T10, GST-VND7 NAC domain (Arabidopsis thaliana, UniProt Q9C8W9 9-158).
T10 sequence: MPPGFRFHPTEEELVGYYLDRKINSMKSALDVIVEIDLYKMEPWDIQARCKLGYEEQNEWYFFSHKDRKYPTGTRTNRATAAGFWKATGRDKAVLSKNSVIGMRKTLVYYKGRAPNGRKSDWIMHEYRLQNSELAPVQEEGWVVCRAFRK
In short, it runs like this:
as §1

Regarding GCGTACGC, the binding signal with GST-ANAC092(1-176) turned out to be 0.402 E-score; with GST-ANAC019 NAC domain, 0.287 E-score; with GST-ANAC055(1-171), 0.265 E-score; with GST-ATAF1 NAC domain it was 0.16 E-score; in test [1], 0.418 E-score; with GST-NAP(1-166) it was 0.226 E-score. Further, the binding signal amounted to 0.251 E-score in the test with GST-NST2(1-184), 0.288 E-score with GST-SND1(1-203), 0.0861 E-score in the test with GST-VND3 NAC domain and 0.346 E-score with GST-VND7 NAC domain.

For the sequence CGCACGCA, the binding signal with GST-ANAC092(1-176) is 0.401 E-score; with GST-ANAC019 NAC domain it was 0.291 E-score; in the test with GST-ANAC055(1-171), 0.241 E-score; with GST-ATAF1 NAC domain, 0.0589 E-score; in test [1], 0.42 E-score; in the test with GST-NAP(1-166), 0.291 E-score. The binding signal with GST-NST2(1-184) is 0.213 E-score; in the test with GST-SND1(1-203) it was 0.229 E-score; with GST-VND3 NAC domain, 0.213 E-score; with GST-VND7 NAC domain, 0.232 E-score.

Consider ACGCAAGC, for which the binding signal with GST-ANAC092(1-176) is 0.466 E-score; in the test with GST-ANAC019 NAC domain, 0.35 E-score; in the test with GST-ANAC055(1-171) it was 0.295 E-score; in the test with GST-ATAF1 NAC domain, 0.148 E-score; in test [1] it was 0.478 E-score; with GST-NAP(1-166), 0.294 E-score. In addition, the binding signal in the test with GST-NST2(1-184) came to 0.299 E-score; with GST-SND1(1-203) it was 0.417 E-score; with GST-VND3 NAC domain it was 0.344 E-score; with GST-VND7 NAC domain it was 0.332 E-score.

For the sequence GTGGCGTA, the binding signal amounted to 0.439 E-score with GST-ANAC092(1-176); 0.148 E-score in the test with GST-ANAC019 NAC domain; 0.144 E-score in the test with GST-ANAC055(1-171); 0.235 E-score in the test with GST-ATAF1 NAC domain; 0.459 E-score in test [1]; 0.0567 E-score in the test with GST-NAP(1-166). The binding signal amounted to 0.3 E-score with GST-NST2(1-184), 0.471 E-score with GST-SND1(1-203), 0.138 E-score with GST-VND3 NAC domain and 0.0712 E-score with GST-VND7 NAC domain.

With TCACGGCA, the binding signal in the test with GST-ANAC092(1-176) amounted to 0.398 E-score; with GST-ANAC019 NAC domain it was 0.473 E-score; with GST-ANAC055(1-171), 0.438 E-score; with GST-ATAF1 NAC domain it was 0.385 E-score; in [1], 0.429 E-score; with GST-NAP(1-166), 0.344 E-score. Further, the binding signal with GST-NST2(1-184) came to 0.177 E-score; in the test with GST-SND1(1-203), 0.16 E-score; in the test with GST-VND3 NAC domain, 0.45 E-score; with GST-VND7 NAC domain, 0.456 E-score.

On to GACGTGTA, for which the binding signal came out at 0.409 E-score with GST-ANAC092(1-176); 0.354 E-score in the test with GST-ANAC019 NAC domain; 0.341 E-score with GST-ANAC055(1-171); 0.291 E-score with GST-ATAF1 NAC domain; 0.437 E-score in test [1]; 0.327 E-score in the test with GST-NAP(1-166). For the same sequence, the binding signal in the test with GST-NST2(1-184) was determined as 0.193 E-score; with GST-SND1(1-203) it was 0.229 E-score; with GST-VND3 NAC domain, 0.354 E-score; with GST-VND7 NAC domain, 0.338 E-score.

On to ACACGCCA, for which the binding signal with GST-ANAC092(1-176) amounted to 0.487 E-score; in the test with GST-ANAC019 NAC domain it was 0.382 E-score; with GST-ANAC055(1-171), 0.298 E-score; with GST-ATAF1 NAC domain it was 0.227 E-score; in test [1], 0.492 E-score; with GST-NAP(1-166) it was 0.294 E-score. The binding signal with GST-NST2(1-184) worked out at 0.313 E-score; with GST-SND1(1-203), 0.379 E-score; with GST-VND3 NAC domain, 0.22 E-score; with GST-VND7 NAC domain, 0.257 E-score.
